Our source for the outcome and Potency values is PubChem BioAssay (NCATS).

Test [1] has as its target ATP-dependent 6-phosphofructokinase (Trypanosoma brucei brucei) (UniProt O15648). Description: qHTS Assay to Find Inhibitors of T. brucei phosphofructokinase: hit validation (AID 492961). Particulars: T. brucei PFK, ADP-Glo luminescence; series mostly up to 51.4 µM. In outline:
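Luminescence from ADP-Glo reports ADP generated as T. brucei PFK (1.25 nM) phosphorylates 0.5 mM fructose-6-phosphate using 0.1 mM ATP. Reactions ran 45 min at room temperature, pH 8.0.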

The test system of another test is 3D7. Kind of test: qHTS profiling for inhibitors of Plasmodium falciparum proliferation (AID 504749). Note: nearly all actives have a fitted effect of over 60% in size. Note: potency is the fitted concentration of half-maximal effect. Particulars: P. falciparum in erythrocytes, SYBR Green DNA, 72 h; series mostly up to 28.7 µM. A digest of the protocol:
(§1)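 P. falciparum-infected erythrocytes (0.3% parasitemia, 2.5% hematocrit) incubated with compound 72 h at 37 C, 5% CO2. Parasite DNA detected by SYBR Green after lysis, overnight at room temperature; normalised to 0.29 uM artemisinin and DMSO.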

The next test concerns 7G8. The description is as above. Particulars: P. falciparum in erythrocytes, SYBR Green DNA, 72 h; series mostly up to 28.7 µM. In outline:
as §1

The next test deals with CP192. The description is as above. Particulars: P. falciparum in erythrocytes, SYBR Green DNA, 72 h; series mostly up to 28.7 µM. A digest of the protocol: as §1
For the next test, the system named is CP201. The test is described as above. Particulars: P. falciparum in erythrocytes, SYBR Green DNA, 72 h; series mostly up to 28.7 µM. A digest of the protocol: as §1
The test system of another test is CP237. The test is described as above. Particulars: P. falciparum in erythrocytes, SYBR Green DNA, 72 h; series mostly up to 28.7 µM. A digest of the protocol:
as §1

Another test concerns DIV14. The test is described as above. Particulars: P. falciparum in erythrocytes, SYBR Green DNA, 72 h; series mostly up to 28.7 µM. A digest of the protocol: as §1
A further test deals with DIV17. Described as above. Particulars: P. falciparum in erythrocytes, SYBR Green DNA, 72 h; series mostly up to 28.7 µM. In outline: as §1
For the next test, the system named is Dd2. The description is as above. Particulars: P. falciparum in erythrocytes, SYBR Green DNA, 72 h; series mostly up to 28.7 µM. A digest of the protocol: as §1
Another test relates to GB4. The test is described as above. Particulars: P. falciparum in erythrocytes, SYBR Green DNA, 72 h; series mostly up to 28.7 µM. In outline:
as §1

For a further test, the system named is HB3. Described as above. Particulars: P. falciparum in erythrocytes, SYBR Green DNA, 72 h; series mostly up to 28.7 µM. In outline: as §1
A further test concerns P94_40. The description is as above. Particulars: P. falciparum in erythrocytes, SYBR Green DNA, 72 h; series mostly up to 28.7 µM. A digest of the protocol: as §1
The subject of a further test is PC49. The description is as above. Particulars: P. falciparum in erythrocytes, SYBR Green DNA, 72 h; series mostly up to 28.7 µM. A digest of the protocol:
as §1

Test [2] in a line: qHTS Assay for Identification of Small Molecule Antagonists for Thrombopoietin (TPO) Signaling Pathway (AID 918). Note: potency is the fitted concentration of half-maximal effect; nearly all actives have a fitted effect of over 60% in size. Particulars: TPO-dependent cell signaling reporter, antagonist mode. In outline: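 Ba/F3 (murine, hTPO-R, GPIIb-luc reporter); overnight IL-3 withdrawal; cpd + TPO 26 pM final (EC50); 24 h 37 C/5% CO2; Steadylite luminescence after 10 min RT.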
A short description of test [3]: Validation screen for small molecules that induce DNA re-replication in MCF 10A normal breast cells (AID 463097). Note: nearly all actives have a fitted effect of over 60% in size. Note: potency is the fitted concentration of half-maximal effect. Particulars: MCF 10A cells, DNA re-replication phenotype imaging; series mostly up to 46.1 µM. In outline: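 Read-out is Hoechst total nuclear intensity by fluorescence scanning imager, flagging increased high-DNA-content nuclei. Compounds were incubated with MCF 10A cells for 48 hr (37 C, 5% CO2) before 40 min staining.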

The target of test [4] is Voltage-gated inwardly rectifying potassium channel KCNH2 (Homo sapiens) (UniProt Q12809). Kind of test: qHTS Assay for Small Molecule Inhibitors of the Human hERG Channel Activity (AID 588834).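 Note: top concentration of the series differs between compounds; lower thallium flux fluorescence means stronger hERG block; nearly all actives have a fitted effect of over 50% in size.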 Particulars: U2OS BacMam hERG, FluxOR thallium flux fluorescence; series mostly up to 46.1 µM. A digest of the protocol: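 Kinetic FDSS fluorescence; U2OS + hERG BacMam (~100 virus particles/cell); FluxOR Tl+ flux; ~10 min cpd; AC50 (Hill).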

In test [5] the target is Phospholipid hydroperoxide glutathione peroxidase GPX4 (Homo sapiens) (UniProt P36969). Kind of test: Primary qHTS Assay for Inhibitors of Recombinant Selenoprotein Glutathione Peroxidase 4 (GPX4) (AID 1845192). Note: nearly all actives have a fitted effect of over 65% in size. Particulars: recombinant GPX4, GR-coupled NADPH fluorescence, 15 min; series mostly up to 50 µM. In outline:
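GR-coupled assay: recombinant GPX4 preincubated 30 min with compound at room temperature; final 200 nM GPX4, 1 mM GSH, 0.5 mM cumene hydroperoxide, 0.5 mM NADPH, 100 nM GR, 0.01% BSA, pH 7.5 Tris. NADPH fluorescence (340/450 nm) read at 0 and 15 min.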

Test [6] addresses Ferritin light chain (Equus caballus) (UniProt P02791). Kind of test: qHTS Validation Assay for Identification of Novel General Anesthetics (AID 2323). Particulars: horse apoferritin, anesthetic-site fluorescent probe displacement; series mostly up to 76.9 µM. A digest of the protocol: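 Competitive displacement of the profluorescent anesthetic 1-AMA (50% saturated, PBS) from 10 uM apoferritin, 10 min, room temperature. Activity is normalized 380/535 nm fluorescence; concentration-response fitted with a four-parameter Hill equation.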

In test [7] the target is Pyruvate kinase PKM (Homo sapiens) (UniProt P14618). Kind of test: qHTS Assay for Inhibitors of Human Muscle Pyruvate Kinase (AID 958). Particulars: purified human PKM enzyme activity. A digest of the protocol:
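PKM2, human, >95% pure, 0.1 nM; PEP 0.5 mM (Km), ADP 0.1 mM; 50 mM imidazole pH 7.2, 50 mM KCl, 0.01% Tween 20, 0.05% BSA; 1 h RT; luciferase luminescence readout.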

The target of test [8] is Pyruvate kinase (Leishmania mexicana) (UniProt Q27686). Kind of test: qHTS Validation Assay for Activators of Leishmania Mexicana Pyruvate Kinase (AID 959). Particulars: purified L. mexicana pyruvate kinase, enzyme activity; series mostly up to 57.5 µM. In outline: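 Mutant LmPYK (E451W), 0.2 nM, plus 0.5 mM PEP and 0.1 mM ADP in 50 mM imidazole pH 7.2 containing 0.01% Tween 20 and 0.05% BSA. Incubated 1 h at room temperature; luminescence via PKLight, normalized to DMSO.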

Inconclusive results are not listed. Calls of active or inactive are those of the source. Calls come from the whole dose curve; as a rule, active = well fitted curve in the direction sought with a large enough effect; inconclusive = small, poorly fitted or top-dose-only effect, or another doubt; inactive = no such curve, though single readings can be large; an effect the other way counts as inactive or inconclusive.

Ferritin light chain (Equus caballus), sequence (P02791 2-175 limits assumed): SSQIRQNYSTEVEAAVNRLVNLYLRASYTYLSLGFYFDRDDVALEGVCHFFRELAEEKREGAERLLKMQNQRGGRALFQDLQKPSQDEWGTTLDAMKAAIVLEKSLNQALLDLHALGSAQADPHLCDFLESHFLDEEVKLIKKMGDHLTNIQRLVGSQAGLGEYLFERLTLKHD
Phospholipid hydroperoxide glutathione peroxidase GPX4 (Homo sapiens), sequence (P36969 whole entry, looked up): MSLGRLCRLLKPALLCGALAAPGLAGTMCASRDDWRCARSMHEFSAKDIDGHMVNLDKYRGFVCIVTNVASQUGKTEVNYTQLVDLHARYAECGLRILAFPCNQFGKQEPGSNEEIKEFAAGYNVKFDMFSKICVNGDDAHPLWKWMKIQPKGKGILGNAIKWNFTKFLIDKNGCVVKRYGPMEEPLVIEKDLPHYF
Pyruvate kinase PKM (Homo sapiens), sequence (P14618 whole entry, looked up): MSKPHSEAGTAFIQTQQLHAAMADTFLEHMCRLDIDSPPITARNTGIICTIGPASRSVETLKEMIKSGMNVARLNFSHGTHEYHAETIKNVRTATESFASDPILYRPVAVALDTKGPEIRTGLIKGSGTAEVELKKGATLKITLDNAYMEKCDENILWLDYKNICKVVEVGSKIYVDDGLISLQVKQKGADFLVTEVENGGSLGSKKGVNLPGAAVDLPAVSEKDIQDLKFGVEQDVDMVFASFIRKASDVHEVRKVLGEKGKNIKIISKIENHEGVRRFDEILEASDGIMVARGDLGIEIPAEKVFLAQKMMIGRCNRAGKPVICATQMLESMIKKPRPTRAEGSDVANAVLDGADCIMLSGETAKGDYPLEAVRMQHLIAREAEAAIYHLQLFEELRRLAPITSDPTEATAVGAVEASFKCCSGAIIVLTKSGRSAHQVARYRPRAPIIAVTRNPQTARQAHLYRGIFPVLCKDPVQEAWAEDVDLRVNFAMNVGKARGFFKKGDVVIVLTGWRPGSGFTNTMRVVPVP
Pyruvate kinase (Leishmania mexicana), sequence (Q27686 2-499 E452W): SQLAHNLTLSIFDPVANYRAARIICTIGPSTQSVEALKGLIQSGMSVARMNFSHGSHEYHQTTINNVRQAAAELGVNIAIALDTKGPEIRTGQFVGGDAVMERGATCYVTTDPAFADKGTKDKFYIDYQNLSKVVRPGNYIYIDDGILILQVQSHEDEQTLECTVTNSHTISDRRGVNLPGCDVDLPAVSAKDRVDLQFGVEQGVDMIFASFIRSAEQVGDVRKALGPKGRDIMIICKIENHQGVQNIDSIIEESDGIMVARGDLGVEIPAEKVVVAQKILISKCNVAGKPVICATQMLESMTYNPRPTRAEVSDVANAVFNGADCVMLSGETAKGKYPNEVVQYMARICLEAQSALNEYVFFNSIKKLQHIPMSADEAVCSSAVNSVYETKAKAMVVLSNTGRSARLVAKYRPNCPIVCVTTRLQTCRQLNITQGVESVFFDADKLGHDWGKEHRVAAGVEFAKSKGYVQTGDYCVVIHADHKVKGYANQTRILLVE
Voltage-gated inwardly rectifying potassium channel KCNH2 (Homo sapiens), sequence (Q12809 whole entry, looked up): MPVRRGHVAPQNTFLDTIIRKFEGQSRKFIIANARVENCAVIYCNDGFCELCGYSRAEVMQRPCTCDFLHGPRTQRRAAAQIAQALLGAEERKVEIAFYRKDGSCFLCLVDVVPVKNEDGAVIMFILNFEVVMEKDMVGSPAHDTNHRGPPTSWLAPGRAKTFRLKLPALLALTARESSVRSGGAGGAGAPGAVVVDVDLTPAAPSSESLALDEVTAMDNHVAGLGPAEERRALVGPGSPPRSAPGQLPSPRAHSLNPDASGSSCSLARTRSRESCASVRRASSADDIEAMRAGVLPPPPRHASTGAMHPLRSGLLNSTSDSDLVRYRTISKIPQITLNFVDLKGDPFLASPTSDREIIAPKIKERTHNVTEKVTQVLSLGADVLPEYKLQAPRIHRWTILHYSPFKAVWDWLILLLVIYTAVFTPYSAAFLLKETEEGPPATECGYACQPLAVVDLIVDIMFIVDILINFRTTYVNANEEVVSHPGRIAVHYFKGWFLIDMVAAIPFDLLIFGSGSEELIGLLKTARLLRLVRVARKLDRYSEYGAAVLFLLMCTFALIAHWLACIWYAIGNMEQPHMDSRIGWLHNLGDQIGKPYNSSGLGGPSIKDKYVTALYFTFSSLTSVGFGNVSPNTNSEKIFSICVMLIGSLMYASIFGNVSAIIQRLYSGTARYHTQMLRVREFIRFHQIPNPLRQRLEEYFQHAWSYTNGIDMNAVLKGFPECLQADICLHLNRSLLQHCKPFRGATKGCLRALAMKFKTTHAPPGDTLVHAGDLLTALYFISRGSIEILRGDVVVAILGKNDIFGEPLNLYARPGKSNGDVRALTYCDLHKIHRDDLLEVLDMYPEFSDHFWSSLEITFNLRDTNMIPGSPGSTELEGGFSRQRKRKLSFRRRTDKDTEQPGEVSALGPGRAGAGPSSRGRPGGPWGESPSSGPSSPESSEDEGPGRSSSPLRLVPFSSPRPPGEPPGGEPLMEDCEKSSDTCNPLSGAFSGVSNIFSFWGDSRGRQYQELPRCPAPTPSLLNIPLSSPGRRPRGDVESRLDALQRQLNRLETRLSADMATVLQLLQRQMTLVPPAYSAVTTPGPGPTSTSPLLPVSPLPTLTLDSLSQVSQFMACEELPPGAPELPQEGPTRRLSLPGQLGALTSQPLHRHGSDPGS
ATP-dependent 6-phosphofructokinase (Trypanosoma brucei brucei), sequence (O15648 whole entry, looked up): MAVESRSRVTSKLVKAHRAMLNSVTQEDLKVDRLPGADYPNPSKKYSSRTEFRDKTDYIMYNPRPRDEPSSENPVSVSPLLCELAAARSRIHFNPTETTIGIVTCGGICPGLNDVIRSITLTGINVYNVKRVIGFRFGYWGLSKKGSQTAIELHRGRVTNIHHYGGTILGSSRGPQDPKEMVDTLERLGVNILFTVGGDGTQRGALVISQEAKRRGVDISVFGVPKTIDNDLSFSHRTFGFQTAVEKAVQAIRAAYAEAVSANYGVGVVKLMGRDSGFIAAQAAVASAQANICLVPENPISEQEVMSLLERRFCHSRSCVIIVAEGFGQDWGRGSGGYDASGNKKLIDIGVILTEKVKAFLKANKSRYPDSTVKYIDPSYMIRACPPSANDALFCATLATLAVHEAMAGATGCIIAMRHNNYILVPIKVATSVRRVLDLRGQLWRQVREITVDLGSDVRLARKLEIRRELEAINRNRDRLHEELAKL

Take `CCOC(=O)C(CCc1ccccc1)NC1CCc2ccccc2N(CC(=O)O)C1=O` (configuration not stated): in test [1], the outcome was inactive. The Potency result in the test with 3D7, in the test on CP192, in the test with CP201, in the test on HB3, in the test on P94_40 and in the test with PC49 was “inactive” throughout. Moreover, the Potency in the test on 7G8 was 7.94 µM (active); in the test with CP237, 10 µM (active); with DIV14, 7.57 µM (active); in the test on DIV17 it was 10.7 µM (active); with Dd2, 11.2 µM (active); in the test with GB4, 15.1 µM (active).

Consider `C[N+](C)(C)CCC(=O)c1cccc2ccccc12`, for which the Potency in test [2] was 2.51 µM (active); in [3], 1.78 µM (active). Further, in test [4], the Potency result is “inactive”.

For the compound `CN[C@@H]1[C@H](O)[C@H](O[C@@H]2[C@H](O)[C@@H](O[C@H]3O[C@H]([C@@H](C)NC)CC[C@H]3N)[C@@H](N)C[C@H]2N)OC[C@]1(C)O`, in test [5], the outcome is “inactive [at 9.73 µM]”.

On to `C=CCN1CCc2cc(O)c(O)cc2[C@H](c2ccccc2)C1`, for which the Potency in test [2] was 5.01 µM (active).

Consider `COc1ccccc1NC(=O)Nc1nc(-c2cccnc2)nc2ccccc12`, for which the result in test [6] was inactive. The Potency entry in test [4] was “inactive”.

On to `NCCNS(=O)(=O)c1cccc2cnccc12`, for which the compound was called inactive in test [6]. In test [3], the Potency entry was “inactive”.

Regarding `Cc1cccc(/C=C\c2ccccc2)n1`, the Potency in test [7] was 15.8 µM (active). Also, the Potency entry in test [8] was “inactive”.

For the compound `COc1cc([C@@H]2c3cc4c(cc3C(O[C@@H]3O[C@@H]5CO[C@@H](c6cccs6)OC5[C@H](O)[C@H]3O)C3COC(=O)[C@@H]32)OCO4)cc(OC)c1O` (some centres not stated), the Potency entry in test [5] is “inactive”.

Take `Fc1cccc(/C=N\N=C/c2cccc(F)c2)c1`: the Potency in [7] is 2.51 µM (active). Also, the Potency entry in test [8] was “inactive”.
